The values that follow come from article PMC7862700, “An all-to-all approach to the identification of sequence-specific readers for epigenetic DNA modifications on cytosine”.

Holding throughout (assay): DAPPL (digital affinity profiling via proximity ligation, sequencing); 10 mM Tris-HCl pH 7.5, 50 mM NaCl, 1 mM DTT, 4% glycerol, room temperature, 30 min; GST-TFs on glutathione beads, 16-mer random dsDNA library, 0.1% formaldehyde crosslink after washing; high values mean tight binding
Details in all cases: protein: recombinant; tags: N-terminal GST; dsDNA, one strand shown

The target of one experiment is T1, FLI1 (Homo sapiens, UniProt Q01543 1-452).
T1 sequence: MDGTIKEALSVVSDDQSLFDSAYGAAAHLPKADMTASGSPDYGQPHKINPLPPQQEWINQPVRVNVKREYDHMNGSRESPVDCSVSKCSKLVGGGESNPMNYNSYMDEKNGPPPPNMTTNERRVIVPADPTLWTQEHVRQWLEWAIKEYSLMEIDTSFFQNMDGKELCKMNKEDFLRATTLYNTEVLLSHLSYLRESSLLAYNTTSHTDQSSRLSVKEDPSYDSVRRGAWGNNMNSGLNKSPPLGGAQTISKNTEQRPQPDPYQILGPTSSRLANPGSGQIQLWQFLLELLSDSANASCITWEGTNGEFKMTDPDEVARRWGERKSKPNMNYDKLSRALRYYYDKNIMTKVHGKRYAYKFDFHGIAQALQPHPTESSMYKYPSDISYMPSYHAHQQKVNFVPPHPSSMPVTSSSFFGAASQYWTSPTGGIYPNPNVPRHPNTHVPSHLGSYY
The essentials:
(§1)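 Pools of DNA-barcoded human transcription factors, expressed in yeast as GST fusions on glutathione beads and combined with a tag-only sample, were incubated with 200 nmole of a 16-mer random double-stranded DNA library. Incubation took 30 min at room temperature in Tris/NaCl/DTT/glycerol buffer and was followed by washing, 0.1% formaldehyde crosslinking, proximity ligation (BsaI/T4 ligase, 1 h, 37 °C), PCR amplification and sequencing on an Illumina NextSeq500. Binding signal is the ratio of a hexamer's read frequency for a factor to its frequency for the tag-only sample.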

The target in a further experiment is T2, ELK1 (Homo sapiens, UniProt P19419 1-428).
T2 sequence: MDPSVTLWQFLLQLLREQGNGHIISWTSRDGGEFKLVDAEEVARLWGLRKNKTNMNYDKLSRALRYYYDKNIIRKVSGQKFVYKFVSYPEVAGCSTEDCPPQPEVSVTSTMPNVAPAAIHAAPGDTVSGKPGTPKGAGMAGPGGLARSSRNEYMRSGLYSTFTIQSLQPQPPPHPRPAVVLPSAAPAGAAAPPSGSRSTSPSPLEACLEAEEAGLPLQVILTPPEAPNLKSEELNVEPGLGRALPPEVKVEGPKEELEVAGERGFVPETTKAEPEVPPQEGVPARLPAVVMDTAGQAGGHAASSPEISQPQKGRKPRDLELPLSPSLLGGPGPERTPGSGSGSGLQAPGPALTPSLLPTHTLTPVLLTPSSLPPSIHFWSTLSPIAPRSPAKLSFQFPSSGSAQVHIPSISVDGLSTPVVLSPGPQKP
Summed up:
as §1

A further experiment deals with T3, GABPA (Homo sapiens, UniProt Q06546 1-454).
T3 sequence: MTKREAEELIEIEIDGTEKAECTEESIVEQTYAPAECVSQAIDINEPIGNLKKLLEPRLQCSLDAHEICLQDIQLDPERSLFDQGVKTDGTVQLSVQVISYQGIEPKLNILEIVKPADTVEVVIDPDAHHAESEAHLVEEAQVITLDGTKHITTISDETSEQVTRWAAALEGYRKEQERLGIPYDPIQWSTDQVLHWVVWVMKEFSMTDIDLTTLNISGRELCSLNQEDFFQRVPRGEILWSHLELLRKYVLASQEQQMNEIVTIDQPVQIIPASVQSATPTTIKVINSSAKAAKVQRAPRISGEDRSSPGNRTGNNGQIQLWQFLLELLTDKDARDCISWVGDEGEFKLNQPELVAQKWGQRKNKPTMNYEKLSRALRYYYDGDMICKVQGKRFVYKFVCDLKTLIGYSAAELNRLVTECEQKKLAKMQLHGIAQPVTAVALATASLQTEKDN
Summed up: as §1

Another experiment concerns the target T4, ERG (Homo sapiens, UniProt P11308 1-479).
T4 sequence: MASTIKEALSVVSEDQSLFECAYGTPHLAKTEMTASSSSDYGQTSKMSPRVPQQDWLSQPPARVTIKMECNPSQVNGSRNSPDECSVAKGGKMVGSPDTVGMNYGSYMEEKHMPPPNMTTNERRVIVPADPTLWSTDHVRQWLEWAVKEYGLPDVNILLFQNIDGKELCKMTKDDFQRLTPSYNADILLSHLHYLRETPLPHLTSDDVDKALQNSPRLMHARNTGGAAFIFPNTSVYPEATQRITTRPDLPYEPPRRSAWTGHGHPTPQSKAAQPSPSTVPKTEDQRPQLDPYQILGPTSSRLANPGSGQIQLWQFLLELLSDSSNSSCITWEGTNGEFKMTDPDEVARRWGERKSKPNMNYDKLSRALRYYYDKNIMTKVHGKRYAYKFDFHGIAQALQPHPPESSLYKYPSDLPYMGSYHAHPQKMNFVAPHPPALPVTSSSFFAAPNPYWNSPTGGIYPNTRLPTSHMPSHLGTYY
Summed up:
as §1

A further experiment addresses ELF1 (Homo sapiens, UniProt P32519 1-619). The essentials: as §1
For a further experiment, the target named is T5, EHF (Homo sapiens, UniProt Q9NZC4 1-300).
T5 sequence: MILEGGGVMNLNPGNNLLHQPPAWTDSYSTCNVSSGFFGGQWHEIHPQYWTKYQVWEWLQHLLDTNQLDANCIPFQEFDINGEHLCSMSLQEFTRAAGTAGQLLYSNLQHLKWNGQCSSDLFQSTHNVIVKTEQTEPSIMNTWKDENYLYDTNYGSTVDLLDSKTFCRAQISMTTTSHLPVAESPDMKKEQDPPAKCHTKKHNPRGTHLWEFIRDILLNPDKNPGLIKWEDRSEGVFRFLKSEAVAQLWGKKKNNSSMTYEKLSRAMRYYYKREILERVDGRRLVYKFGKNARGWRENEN
The essentials: as §1

The target of another experiment is SPI1 (Homo sapiens, UniProt P17947 1-270). Summed up: as §1
Another experiment addresses SPIB (Homo sapiens, UniProt Q01892 1-262). Summed up:
as §1

The target in a further experiment is T6, FEV (Homo sapiens, UniProt Q99581 1-238).
T6 sequence: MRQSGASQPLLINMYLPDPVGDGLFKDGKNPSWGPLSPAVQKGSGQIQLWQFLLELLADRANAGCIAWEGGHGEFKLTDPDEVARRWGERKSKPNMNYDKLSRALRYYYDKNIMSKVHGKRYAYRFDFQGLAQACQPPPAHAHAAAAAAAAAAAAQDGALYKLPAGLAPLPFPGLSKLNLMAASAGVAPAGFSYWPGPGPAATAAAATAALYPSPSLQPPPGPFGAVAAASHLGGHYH
Summed up:
as §1

In another experiment the target is ETV5 (Homo sapiens, UniProt P41161 1-510). The essentials: as §1
Chain of ETV5 (P41161 whole entry): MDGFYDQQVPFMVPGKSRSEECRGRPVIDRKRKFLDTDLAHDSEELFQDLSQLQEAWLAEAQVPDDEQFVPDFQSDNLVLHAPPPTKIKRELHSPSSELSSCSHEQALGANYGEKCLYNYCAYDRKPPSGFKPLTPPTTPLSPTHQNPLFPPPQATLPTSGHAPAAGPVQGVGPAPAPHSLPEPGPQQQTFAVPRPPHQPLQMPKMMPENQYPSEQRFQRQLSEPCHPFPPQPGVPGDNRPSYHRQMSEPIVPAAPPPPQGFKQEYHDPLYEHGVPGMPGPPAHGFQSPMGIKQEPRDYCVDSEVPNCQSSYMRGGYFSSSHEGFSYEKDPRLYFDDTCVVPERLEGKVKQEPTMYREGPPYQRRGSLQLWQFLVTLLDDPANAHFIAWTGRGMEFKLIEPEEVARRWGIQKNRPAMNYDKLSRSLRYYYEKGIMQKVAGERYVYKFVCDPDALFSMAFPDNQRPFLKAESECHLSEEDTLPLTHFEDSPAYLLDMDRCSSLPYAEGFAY
Another experiment has as its target T7, SPIC (Homo sapiens, UniProt Q8N5J4 1-248).
T7 sequence: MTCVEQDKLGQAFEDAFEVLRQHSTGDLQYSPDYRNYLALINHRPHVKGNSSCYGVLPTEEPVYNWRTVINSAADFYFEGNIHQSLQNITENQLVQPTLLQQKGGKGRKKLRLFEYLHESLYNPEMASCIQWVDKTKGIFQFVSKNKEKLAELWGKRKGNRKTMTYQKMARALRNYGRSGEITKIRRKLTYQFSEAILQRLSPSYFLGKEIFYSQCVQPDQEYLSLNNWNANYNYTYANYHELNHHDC
The essentials: as §1

The next experiment addresses ELF4 (Homo sapiens, UniProt Q99607 1-663). Summed up:
as §1

For a further experiment, the target named is ETV1 (Homo sapiens, UniProt P50549 1-477). Summed up:
as §1

The next experiment addresses T8, ETV3L (Homo sapiens, UniProt Q6ZN32 1-361).
T8 sequence: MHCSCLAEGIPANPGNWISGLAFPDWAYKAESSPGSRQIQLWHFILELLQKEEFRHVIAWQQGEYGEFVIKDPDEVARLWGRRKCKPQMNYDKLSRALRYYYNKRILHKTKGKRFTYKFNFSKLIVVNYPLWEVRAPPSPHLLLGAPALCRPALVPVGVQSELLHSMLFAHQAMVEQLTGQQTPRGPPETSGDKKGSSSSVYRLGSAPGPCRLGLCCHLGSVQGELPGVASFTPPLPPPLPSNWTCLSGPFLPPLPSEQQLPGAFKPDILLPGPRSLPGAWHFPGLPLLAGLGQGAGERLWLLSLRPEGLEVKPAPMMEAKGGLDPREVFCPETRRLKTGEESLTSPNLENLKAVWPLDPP
The essentials: as §1

In another experiment the target is T9, ETS2 (Homo sapiens, UniProt P15036 1-469).
T9 sequence: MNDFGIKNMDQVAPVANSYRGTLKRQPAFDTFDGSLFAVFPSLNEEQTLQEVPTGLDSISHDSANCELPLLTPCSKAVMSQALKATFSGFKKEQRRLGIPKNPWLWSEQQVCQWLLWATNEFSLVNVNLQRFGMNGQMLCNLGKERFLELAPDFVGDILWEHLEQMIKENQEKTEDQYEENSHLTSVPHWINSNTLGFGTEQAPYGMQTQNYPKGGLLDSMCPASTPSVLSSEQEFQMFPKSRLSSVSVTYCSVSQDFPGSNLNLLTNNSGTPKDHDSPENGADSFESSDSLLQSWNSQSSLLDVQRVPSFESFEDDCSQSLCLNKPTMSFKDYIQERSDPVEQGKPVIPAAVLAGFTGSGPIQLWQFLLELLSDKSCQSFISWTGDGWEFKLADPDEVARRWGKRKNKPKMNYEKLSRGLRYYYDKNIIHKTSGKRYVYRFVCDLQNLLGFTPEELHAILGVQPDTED
The essentials: as §1

In another experiment the target is T10, SPDEF (Homo sapiens, UniProt O95238 1-335).
T10 sequence: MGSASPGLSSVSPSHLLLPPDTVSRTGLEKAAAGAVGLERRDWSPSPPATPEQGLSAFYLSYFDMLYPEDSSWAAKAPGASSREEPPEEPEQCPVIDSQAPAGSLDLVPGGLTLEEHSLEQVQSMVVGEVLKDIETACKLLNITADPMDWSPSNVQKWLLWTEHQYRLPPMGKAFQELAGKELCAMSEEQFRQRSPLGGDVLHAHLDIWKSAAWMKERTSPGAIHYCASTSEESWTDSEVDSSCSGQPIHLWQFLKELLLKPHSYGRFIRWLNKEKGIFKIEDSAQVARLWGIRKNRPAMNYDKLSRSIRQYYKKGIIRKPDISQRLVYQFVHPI
Summed up:
as §1

The next experiment deals with T11, ELF5 (Homo sapiens, UniProt Q9UKW6-2 1-255).
T11 sequence: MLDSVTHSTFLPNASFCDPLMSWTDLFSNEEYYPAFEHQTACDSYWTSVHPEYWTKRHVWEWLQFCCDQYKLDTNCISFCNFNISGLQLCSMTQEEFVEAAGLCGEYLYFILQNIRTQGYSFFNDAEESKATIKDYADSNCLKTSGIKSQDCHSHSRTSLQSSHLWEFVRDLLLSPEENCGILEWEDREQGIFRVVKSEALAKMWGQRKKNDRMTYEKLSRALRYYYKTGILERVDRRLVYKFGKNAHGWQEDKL
Summed up: as §1

A further experiment addresses T12, ETV3 (Homo sapiens, UniProt P41162-2 1-143).
T12 sequence: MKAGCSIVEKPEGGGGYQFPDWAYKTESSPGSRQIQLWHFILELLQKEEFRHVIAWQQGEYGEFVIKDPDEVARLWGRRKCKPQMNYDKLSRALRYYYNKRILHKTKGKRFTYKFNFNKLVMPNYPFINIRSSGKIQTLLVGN
The essentials: as §1

The next experiment deals with ETV6 (Homo sapiens, UniProt P41212 1-452). The essentials:
as §1

Chain of ELF1 (P32519 whole entry): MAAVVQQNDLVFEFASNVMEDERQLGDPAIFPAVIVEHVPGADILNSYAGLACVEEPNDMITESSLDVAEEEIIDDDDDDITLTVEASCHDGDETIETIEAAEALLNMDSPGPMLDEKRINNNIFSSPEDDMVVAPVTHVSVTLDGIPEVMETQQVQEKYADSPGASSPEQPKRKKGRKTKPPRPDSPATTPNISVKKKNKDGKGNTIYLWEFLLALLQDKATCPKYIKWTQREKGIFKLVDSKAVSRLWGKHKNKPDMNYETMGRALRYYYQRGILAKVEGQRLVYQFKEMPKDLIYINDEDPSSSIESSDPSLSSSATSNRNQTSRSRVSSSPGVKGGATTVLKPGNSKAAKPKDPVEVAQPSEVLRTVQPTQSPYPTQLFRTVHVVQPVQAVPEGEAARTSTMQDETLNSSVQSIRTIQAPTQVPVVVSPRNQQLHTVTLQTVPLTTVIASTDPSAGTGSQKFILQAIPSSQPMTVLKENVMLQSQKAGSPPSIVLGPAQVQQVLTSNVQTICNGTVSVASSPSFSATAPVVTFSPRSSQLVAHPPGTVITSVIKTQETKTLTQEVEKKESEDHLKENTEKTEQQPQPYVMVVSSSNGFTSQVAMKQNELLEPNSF
Chain of ETV1 (P50549 whole entry): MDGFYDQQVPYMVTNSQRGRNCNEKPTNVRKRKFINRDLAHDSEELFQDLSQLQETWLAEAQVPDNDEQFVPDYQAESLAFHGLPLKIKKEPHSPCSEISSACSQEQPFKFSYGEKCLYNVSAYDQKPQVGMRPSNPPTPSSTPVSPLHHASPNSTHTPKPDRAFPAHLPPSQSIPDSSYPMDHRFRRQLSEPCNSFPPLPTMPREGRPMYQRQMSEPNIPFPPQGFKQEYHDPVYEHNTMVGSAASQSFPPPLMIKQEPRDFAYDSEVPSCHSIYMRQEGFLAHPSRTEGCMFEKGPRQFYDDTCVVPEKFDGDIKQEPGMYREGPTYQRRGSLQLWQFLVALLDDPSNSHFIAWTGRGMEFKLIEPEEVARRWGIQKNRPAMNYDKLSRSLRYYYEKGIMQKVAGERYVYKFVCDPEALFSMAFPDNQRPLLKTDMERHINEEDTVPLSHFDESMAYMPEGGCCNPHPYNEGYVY
Chain of ELF4 (Q99607 whole entry): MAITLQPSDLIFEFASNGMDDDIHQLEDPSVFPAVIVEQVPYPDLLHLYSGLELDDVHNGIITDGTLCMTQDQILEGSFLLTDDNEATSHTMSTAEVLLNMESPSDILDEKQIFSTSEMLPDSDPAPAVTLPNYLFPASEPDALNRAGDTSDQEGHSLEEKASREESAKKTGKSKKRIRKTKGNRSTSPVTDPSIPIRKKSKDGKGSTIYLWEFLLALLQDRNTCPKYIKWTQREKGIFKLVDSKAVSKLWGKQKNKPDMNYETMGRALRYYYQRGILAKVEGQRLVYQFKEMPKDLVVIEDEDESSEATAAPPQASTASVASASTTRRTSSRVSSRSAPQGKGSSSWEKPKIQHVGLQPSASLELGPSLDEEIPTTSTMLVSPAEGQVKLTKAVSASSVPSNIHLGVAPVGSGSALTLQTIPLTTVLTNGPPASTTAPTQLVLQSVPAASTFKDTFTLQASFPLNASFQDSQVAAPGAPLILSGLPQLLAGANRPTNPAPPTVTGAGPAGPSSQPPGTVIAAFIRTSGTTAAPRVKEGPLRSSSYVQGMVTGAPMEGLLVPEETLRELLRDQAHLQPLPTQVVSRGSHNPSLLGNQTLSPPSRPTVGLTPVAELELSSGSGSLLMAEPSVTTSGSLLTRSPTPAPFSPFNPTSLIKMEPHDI
Chain of SPIB (Q01892 whole entry): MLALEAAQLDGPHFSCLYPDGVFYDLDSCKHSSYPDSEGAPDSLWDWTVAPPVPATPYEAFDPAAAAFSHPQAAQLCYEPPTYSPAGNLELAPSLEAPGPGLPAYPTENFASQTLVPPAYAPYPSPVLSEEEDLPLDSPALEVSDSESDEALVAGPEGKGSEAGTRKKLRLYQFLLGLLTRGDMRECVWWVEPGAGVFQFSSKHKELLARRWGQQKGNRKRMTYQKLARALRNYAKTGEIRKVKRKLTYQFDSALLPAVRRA
Chain of ETV6 (P41212 whole entry): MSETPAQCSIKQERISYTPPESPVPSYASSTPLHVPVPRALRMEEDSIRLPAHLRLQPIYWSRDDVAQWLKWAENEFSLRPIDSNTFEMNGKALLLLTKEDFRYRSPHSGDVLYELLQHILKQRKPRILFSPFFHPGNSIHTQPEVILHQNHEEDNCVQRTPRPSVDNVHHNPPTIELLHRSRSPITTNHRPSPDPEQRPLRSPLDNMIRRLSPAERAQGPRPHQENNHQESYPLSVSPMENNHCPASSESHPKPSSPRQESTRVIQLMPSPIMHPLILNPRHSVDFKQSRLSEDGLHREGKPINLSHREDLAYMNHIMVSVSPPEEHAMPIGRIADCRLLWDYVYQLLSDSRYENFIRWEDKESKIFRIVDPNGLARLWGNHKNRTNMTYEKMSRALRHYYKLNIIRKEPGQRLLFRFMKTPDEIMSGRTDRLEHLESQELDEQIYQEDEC

In the case of CGGAAC, the binding signal is 1.16 fold enrichment (6-mer frequency, TF over GST control) in the experiment with FLI1; 1.18 fold enrichment (6-mer frequency, TF over GST control) in the experiment with ELK1; 1.05 fold enrichment (6-mer frequency, TF over GST control) with GABPA; 1.22 fold enrichment (6-mer frequency, TF over GST control) with ERG; 1.04 fold enrichment (6-mer frequency, TF over GST control) with ELF1; 1.2 fold enrichment (6-mer frequency, TF over GST control) with EHF. For the same sequence, the binding signal with SPI1 is 1.29 fold enrichment (6-mer frequency, TF over GST control); in the experiment with SPIB, 1.29 fold enrichment (6-mer frequency, TF over GST control); with FEV, 1.16 fold enrichment (6-mer frequency, TF over GST control); with ETV5, 1.29 fold enrichment (6-mer frequency, TF over GST control); with SPIC, 1.09 fold enrichment (6-mer frequency, TF over GST control); in the experiment with ELF4, 1.04 fold enrichment (6-mer frequency, TF over GST control). The binding signal with ETV1 was 1.23 fold enrichment (6-mer frequency, TF over GST control); in the experiment with ETV3L, 1.11 fold enrichment (6-mer frequency, TF over GST control); in the experiment with ETS2, 1.18 fold enrichment (6-mer frequency, TF over GST control); in the experiment with SPDEF, 1.32 fold enrichment (6-mer frequency, TF over GST control); in the experiment with ELF5, 1.3 fold enrichment (6-mer frequency, TF over GST control); with ETV3 it was 1.31 fold enrichment (6-mer frequency, TF over GST control). Besides, the binding signal in the experiment with ETV6 was 1.12 fold enrichment (6-mer frequency, TF over GST control).
